Screens from PubChem BioAssay.
MBNL1-CUG inh – inhibitors of human MBNL1 binding to CUG repeat RNA; Potency, µM (highest dose often 57.5 µM), for inactives: at the highest dose activity change, negative = inhibition, hits mostly inhibitors; 280,000 tested, 0.036% active; TR-FRET MBNL1-His/biotin-(CUG)12 binding, 665/545 ratio; Q9NR56; active means well fitted inhibition curve with a large enough effect in the signal ratio, with a control signal flat, not every such curve was filed as active; inconclusive means small, poorly fitted or top-dose-only effect, or effect the other way, or a change in a side signal; inactive means no such curve, though single readings can be large or run the other way; the % refers to the signal ratio; further: potency means the concentration at half of the fitted maximal effect; on the % scale 0 is the no-effect control and ±100 the full control effect
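His-tagged MBNL1 binding to biotinylated (CUG)12 RNA was measured by TR-FRET using terbium anti-His antibody (0.055 ng/ul final) and streptavidin-XL665 (5 nM final). Compounds were titrated 92 nM to 58 uM; 60 min at room temperature.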
VDR inh – inhibitors of human vitamin D receptor. P11473. VDR-SRC2-3 peptide fluorescence polarization, 2 h. Potency, µM, without a hit: max response, negative = inhibition, actives largely listed as inhibitors. 400,000 tested, 0.93% active. AID 504847; further: potency means the concentration at half of the fitted maximal effect; on the % scale 0 is the no-effect control and ±100 the full control effect
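Fluorescence polarization assay of small-molecule disruption of VDR binding to coregulator peptide SRC2-3. Compounds and controls pin-transferred, then read after 2 h incubation at ambient room temperature.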
KCNH2 3.1 block – inhibitors of human KCNH2 3.1 potassium channel isoform | U2OS KCNH2 3.1, thallium flux FluxOr; hits give low values | activity change, % (tested at about 1.8 µM) | 340,000 tested, 0.95% active;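 active means maximum activity change below -70%; inconclusive means maximum activity change from -70% to -50%; inactive means maximum activity change above -50%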;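 further: thallium influx rate constant from kinetic fluorescence after stimulation buffer; on the % scale 0 is the no-effect control and ±100 the full control effect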
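Measured as rate of thallium-driven FluxOr signal in transduced U2OS cells carrying the 3.1 channel, read kinetically for 2 min upon stimulation; values are rate constants scaled to DMSO control wells.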
CBFb-RUNX1 inh – blocks binding between human CBF-beta and RUNX1; Q01196+Q13951; Potency, µM (top dose mostly 59.8 µM), inactives show top-dose activity, negative = inhibition, actives largely listed as inhibitors; 230,000 tested, under 10 active; AlphaScreen CBFb-His/RUNX1-biotin binding, biochemical; further: % of control where 0% means no effect
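Room-temperature protein-protein interaction test with 30 nM each of His-tagged CBF-beta and biotinylated RUNX1, 15 min with compound, then 90 min with nickel plus streptavidin beads. Signal read in AlphaScreen mode.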
PLK1 PBD inh – PLK1 (human) polo-box domain binding inhibition; Plk1 PBD binding of FITC phosphopeptide, fluorescence polarization; 360,000 tested, 2.8% active; Potency, µM, for the others: max response, negative = inhibition, usual class: inhibitors; further: potency means the concentration at half of the fitted maximal effect; series mostly up to about 57 µM; on the % scale 0 is the no-effect control and ±100 the full control effect; nearly all actives have a fitted effect of over 65% in size
KCNH2 WT inh – inhibitors of human wildtype KCNH2 potassium channel. Q12809. 340,000 tested, 0.37% active. activity change, % at 1.84 µM. U2OS, BacMam KCNH2, thallium flux FluxOr; hits give low values. AID 720551;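 active means maximum activity change below -70%; inconclusive means maximum activity change between -70% and -50%; inactive means maximum activity change above -50%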; further: on the % scale 0 is the no-effect control and ±100 the full control effect
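U2OS cells were transduced with wild-type KCNH2 virus (2.03 x 10^8 / mL) for 4 h at room temperature, then cultured overnight at 37 C. Thallium flux was read with FluxOr dye. Rate constants were normalized to DMSO controls.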
* marks the source's active call; other numbers are inactive results; ? = inconclusive; . = no result given; [ ] = remark or other dose. Hits are enriched below; roughly 3.8% of the tested compounds scored in any of these assays. Unless noted, the call rests on the fitted dose curve; in most records, active means well fitted curve in the direction sought with a large enough effect; inconclusive means small, poorly fitted or top-dose-only effect, or another doubt; inactive means no such curve, though single readings can be large; an effect the other way counts as inactive or inconclusive.

SMILES	MBNL1-CUG inh	VDR inh	KCNH2 3.1 block	CBFb-RUNX1 inh	PLK1 PBD inh	KCNH2 WT inh
O=C1COc2ccc(S(=O)(=O)CCC(=O)N3CCN(c4cccc(C(F)(F)F)c4)CC3)cc2N1	-2%	8%	-30	.	-12%	30
CC(NC(=O)Cc1ccccc1F)c1ccc(F)cc1 (stereo unspecified)	2%	1%	13	5%	24µM*	5
O=C1O[C@H](CN2CCOCC2)CN1/N=C\c1ccc([N+](=O)[O-])o1	.	28µM*	.	-1%[21.7 µM]	.	.
Cc1ccc(Cl)cc1N1CCN(c2ncnc3onc(C)c23)CC1	.	9%	.	.	.	.
Brc1ccc(-c2cn3cc(Cc4ccccc4)sc3n2)cc1	.	2%	.	.	.	.
OC(Cc1nc2ccccc2[nH]1)c1ccccc1Cl (stereo unspecified)	-7%	-5%	-74*	-4%	-7%	-10
CCCn1c(=O)c2sccc2n2c(CCCC(=O)Nc3cccc(CC)c3)nnc12	.	7%	.	.	.	.
CCOC(=O)c1c(NC(=O)CSc2nnnn2-c2ccccc2)sc2c1CC(C)(C)NC2(C)C	-5%	-18%	-41	.	-11%	10
CCOc1ncccc1C(=O)Nc1ccc(Cl)cc1	1%	?	-13	13%	11µM*	-7
COc1ccccc1NC(=O)Cn1c(=O)n(Cc2ccccc2)c(=O)c2c1c1cc(C)ccc1n2C	.	5%	.	.	.	.
CC1CCc2nc(-c3cc4c(ccc5ccccc54)oc3=O)sc2C1 (stereo unspecified)	.	-27%	.	.	.	.
Cc1ccc([S+](=O)([O-])N(c2ccccc2)[S+](=O)([O-])C(F)(F)F)cc1	.	4%	.	-2%	.	.
CC(Sc1n[nH]c(N)n1)C(=O)Nc1ccc(Cl)cn1 (stereo unspecified)	-4%	-25%	26	-25%	-9%	3
C=CCn1c(-c2cccc(Cl)c2)n[nH]c1=S	32%	-1%	2	3%	-11%	1
O=C(CN1C(=O)/C(=C/c2ccco2)SC1=S)NC1CCS(=O)(=O)C1 (stereo unspecified)	?	-12%	1	.	30µM*	-4
COc1ccc(NC(=O)/C=C/c2ccc(OC(F)F)cc2)cn1	17%	-10%	-75*	.	-6%	4
Cn1nnnc1SCC1=C(C(=O)O)N2C(=O)[C@@H](NC(=O)[C@H](O)c3ccccc3)[C@H]2SC1	?	-25%	-6	?	13µM*	2
COc1ccc(CNC(=O)CC(C)S(=O)(=O)c2ccc3c(c2)NC(=O)CO3)cc1 (stereo unspecified)	-3%	-1%	-4	.	24µM*	-24
O=C(CSc1nccn1Cc1ccccc1)Nc1ccc2c(c1)OCCO2	.	5%	.	.	.	.
Cc1oc2c(c1C(=O)O)C(=O)c1ccccc1C2=O	?	-20%	0	-6%	1%	18
CCC(C(=O)NCCC1=CCCCC1)n1nc(C)c2c(C)n(-c3ccccc3)nc2c1=O (stereo unspecified)	-2%	?	35	.	27µM*	12
Cc1ccc([C@@H]2CC=C(C(=O)O)[C@H](c3ccc(Cl)cc3)N2S(=O)(=O)c2ccc(C)cc2)cc1	.	7%	9	.	?	9
O=C(CSc1nc(N2CCCCC2)nc(N2CCCCC2)n1)c1ccccc1	-2%	-3%	-28	7%	30µM*	-2
COc1ccc(C(=O)N2CCC(C(=O)Nc3ccc(OC)cc3OC)CC2)cc1	.	2%	.	.	.	.
Cn1ccnc1Sc1cc(NCCCO)c([N+](=O)[O-])c2nonc12	?	20µM*	-4	-9%	3µM*	-2
SMILES	MBNL1-CUG inh	VDR inh	KCNH2 3.1 block	CBFb-RUNX1 inh	PLK1 PBD inh	KCNH2 WT inh
C/C(=C(/CCO)SSC[C@@H]1CCCO1)N(C=O)Cc1cnc(C)nc1N	.	14µM*	.	-6%[21.7 µM]	.	.
NNc1nc2ccccc2nc1C(F)(F)F	?	-28%	2	-9%	19µM*	-5
COc1ccc(NC(=O)CCc2c(C)nc3c(-c4ccc(F)cc4)c(C)nn3c2C)c(OC)c1	.	-6%	.	.	.	.
O=C1OC(c2ccccc2)=NC12CC2c1ccc(Cl)cc1 (stereo unspecified)	-10%	25µM*	3	1%	1.9µM*	-1
COc1ccc(C2=NC(c3ccc(Cl)cc3)C(c3ccc(Cl)cc3)N2C(=O)N2CCNC(=O)C2)c(OC(C)C)c1 (stereo unspecified)	.	50µM*	.	-3%	.	.
CCC(=O)Nc1c(S(=O)(=O)c2ccccc2)c2nc3ccccc3nc2n1C(C)c1ccccc1 (stereo unspecified)	?	-13%	-20	-4%	-14%	8
CC(C)OC(=O)c1cn(-c2ccccc2)nc1-c1ccco1	2%	79µM*	-2	-1%	?	-7
O=C(O)CCc1cc(I)c(O)c(I)c1	.	-14%	.	8%	.	.
CCN(C(=O)CN1CCN(c2ccc(O)cc2)CC1)c1c(N)n(Cc2ccccc2)c(=O)[nH]c1=O	2%	-29%	7	-1%	27µM*	-11
COc1ccc(CC2(CO)CCN(CC3=Cc4cc(Cl)ccc4OC3)CC2)cc1	5%	4%	-74*	4%	0%	-41
CCc1cc2c(-c3ccccc3)cc(=O)oc2cc1OCC(C)=O	6%	-20%	-4	.	-16%	-2
Cc1cccc(NC(=O)c2c(NC(=O)C(F)(F)F)sc3c2CCCCC3)c1	.	10%	.	.	.	.
O=C(CSc1nnnn1C1CCCCC1)Nc1cccc(NC(=O)c2ccco2)c1	-6%	-10%	-13	5%	3µM*	7
COc1ccc(NS(=O)(=O)c2ccc3[nH]c4c(c3c2)CCCC4)cc1OC	.	-4%	.	.	.	.
CC1(C)CC(=O)C(Sc2ccccc2C(=O)O)=C(O)C1	-9%	-18%	3	16%	-18%	-1
COc1ccc(NS(=O)(=O)c2cc(NC(=O)C3CC3)ccc2N2CCCCC2)cc1	-3%	-8%	6	-11%	-10%	-6
O=c1[nH]c(-c2ccncc2)nc2ccccc12	-4%	79µM*	3	5%	5.3µM*	-4
CCCNc1cc(=S)nc(N)[nH]1	-11%	-6%	-7	-9%	19µM*	-2
CC(=O)c1cccc(NC(=O)c2c(-c3ccccc3)c(-c3ccccc3)nn(C)c2=O)c1	.	8%	.	.	.	.
COc1ccccc1C(=O)Nc1ccc(-c2nc3cc(C)cc(C)c3o2)cc1	.	89µM*	.	.	.	.
Cc1ccc(Oc2nc3ccccn3c(=O)c2/C=C(\C#N)C(=O)NC2CCS(=O)(=O)C2)cc1 (stereo unspecified)	7%	79µM*	3	1%	-4%	-2
Cc1nc2c(-c3ccccc3)c(C)nn2c(C)c1CCC(=O)NCc1ccccc1Cl	.	1%	.	.	.	.
COC(=O)C(NC(=O)CNS(=O)(=O)c1ccc(Br)cc1)c1ccccc1 (stereo unspecified)	-3%	0%	10	2%	27µM*	2
CCOc1cc(C(=O)NCCc2ccc(S(N)(=O)=O)cc2)cc(OCC)c1OCC	-5%	-23%	-90*	-6%	30µM*	-1
